From PubChem BioAssay AID1159580 (chemical genetic matrix, 2015)
About 2,000 (36%) of roughly 5,500 compounds were called active. Inconclusive results (about 18%) are left out. Cut-off read from the data, not from the text of the source: active = normalized growth mostly below about 0.91 (no sharp cut-off); inconclusive = no clear call, values can overlap the other calls; inactive = mostly above about 0.92. The list shows a part of the results.

Experiment: chemical genetic growth profiling, strain panel (AID 1159580);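 note: tested at 20 µM; growth read once vehicle control cultures reached saturation at 30 °C; 1 = growth at the plate median or of vehicle wells; lower values mean less growth of the strain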
Conditions: growth OD

Measured: normalized growth

COP(=S)(OC)Oc1ccc(SC)c(C)c1
active: S. cerevisiae deletion strains, locus YLR320W, strain mms22, stronger effect = lower value 0.857 | S. cerevisiae deletion strains, locus YNL071W, strain lat1, stronger effect = lower value 0.879
inactive: S. cerevisiae deletion strains, locus YJR075W, strain HOC1, stronger effect = lower value 1.01 | S. cerevisiae deletion strains, locus YKL009W, strain mrt4, stronger effect = lower value 0.942 | S. cerevisiae deletion strains, locus YKL068W, stronger effect = lower value 0.996 | S. cerevisiae deletion strains, locus YKL085W, strain MDH1 (second series), stronger effect = lower value 0.999 | S. cerevisiae deletion strains, locus YKL085W, strain MDH1, stronger effect = lower value 0.999 | S. cerevisiae deletion strains, locus YKL160W, strain elf1, stronger effect = lower value 0.999 | S. cerevisiae deletion strains, locus YKL190W, strain CNB1, stronger effect = lower value 1 | S. cerevisiae deletion strains, locus YKR001C, strain vps1, stronger effect = lower value 0.986 | S. cerevisiae deletion strains, locus YKR026C, strain gcn3, stronger effect = lower value 1.01 | S. cerevisiae deletion strains, locus YKR091W, strain srl3, stronger effect = lower value 0.995 | S. cerevisiae deletion strains, locus YLL001W, strain dnm1, stronger effect = lower value 0.986 | S. cerevisiae deletion strains, locus YLL026W, stronger effect = lower value 0.972 | S. cerevisiae deletion strains, locus YLL041C, strain sdh2, stronger effect = lower value 1 | S. cerevisiae deletion strains, locus YLR027C, strain aat2, stronger effect = lower value 0.988 | S. cerevisiae deletion strains, locus YLR039C, strain RIC1, stronger effect = lower value 1.02 | S. cerevisiae deletion strains, locus YLR058C, strain SHM2, stronger effect = lower value 1.01 | S. cerevisiae deletion strains, locus YLR102C, strain apc9, stronger effect = lower value 0.985 | S. cerevisiae deletion strains, locus YLR221C, strain rsa3, stronger effect = lower value 0.92 | S. cerevisiae deletion strains, locus YLR258W, strain gsy2, stronger effect = lower value 0.979 | S. cerevisiae deletion strains, locus YLR262C, strain YPT6 (second series), stronger effect = lower value 0.949 | S. cerevisiae deletion strains, locus YLR262C, strain YPT6, stronger effect = lower value 1.01 | S. cerevisiae deletion strains, locus YLR268W, strain sec22, stronger effect = lower value 0.996 | S. cerevisiae deletion strains, locus YLR330W, strain CHS5, stronger effect = lower value 1.01 | S. cerevisiae deletion strains, locus YLR342W, strain FKS1 (second series), stronger effect = lower value 0.985 | S. cerevisiae deletion strains, locus YLR342W, strain FKS1, stronger effect = lower value 0.997 | S. cerevisiae deletion strains, locus YLR357W, strain rsc2, stronger effect = lower value 1.1 | S. cerevisiae deletion strains, locus YLR370C, strain arc18, stronger effect = lower value 1.06 | S. cerevisiae deletion strains, locus YLR371W, strain rom2, stronger effect = lower value 0.989 | S. cerevisiae deletion strains, locus YLR384C, strain iki3, stronger effect = lower value 1.02 | S. cerevisiae deletion strains, locus YLR418C, strain cdc73, stronger effect = lower value 0.984 | S. cerevisiae deletion strains, locus YML016C, strain PPZ1, stronger effect = lower value 1.02 | S. cerevisiae deletion strains, locus YML032C, strain rad52, stronger effect = lower value 0.979 | S. cerevisiae deletion strains, locus YML120C, strain ndi1, stronger effect = lower value 0.997 | S. cerevisiae deletion strains, locus YML124C, strain tub3, stronger effect = lower value 0.985 | S. cerevisiae deletion strains, locus YMR058W, strain fet3, stronger effect = lower value 0.987 | S. cerevisiae deletion strains, locus YMR078C, strain ctf18, stronger effect = lower value 0.975 | S. cerevisiae deletion strains, locus YMR125W, strain sto1, stronger effect = lower value 1.05 | S. cerevisiae deletion strains, locus YMR129W, stronger effect = lower value 1.01 | S. cerevisiae deletion strains, locus YMR205C, strain PFK2, stronger effect = lower value 0.947 | S. cerevisiae deletion strains, locus YMR223W, strain ubp8, stronger effect = lower value 0.982 | S. cerevisiae deletion strains, locus YMR231W, strain pep5, stronger effect = lower value 1 | S. cerevisiae deletion strains, locus YMR263W, strain SAP30, stronger effect = lower value 1.01 | S. cerevisiae deletion strains, locus YMR307W, strain GAS1, stronger effect = lower value 0.908 | S. cerevisiae deletion strains, locus YNL067W, strain RPL9B, stronger effect = lower value 1.01 | S. cerevisiae deletion strains, locus YNL128W, strain TEP1, stronger effect = lower value 1.02 | S. cerevisiae deletion strains, locus YNL153C, strain GIM3, stronger effect = lower value 1.02 | S. cerevisiae deletion strains, locus YNL209W, strain ssb2, stronger effect = lower value 1.01 | S. cerevisiae deletion strains, locus YNL233W, strain BNI4, stronger effect = lower value 0.998 | S. cerevisiae deletion strains, locus YNL248C, strain rpa49, stronger effect = lower value 0.967 | S. cerevisiae deletion strains, locus YNL250W, strain rad50, stronger effect = lower value 0.987 | S. cerevisiae deletion strains, locus YNL271C, strain bni1, stronger effect = lower value 0.989 | S. cerevisiae deletion strains, locus YNL298W, strain CLA4, stronger effect = lower value 0.981 | S. cerevisiae deletion strains, locus YNL307C, strain MCK1, stronger effect = lower value 0.979 | S. cerevisiae deletion strains, locus YNL322C, strain KRE1 (second series), stronger effect = lower value 1.01 | S. cerevisiae deletion strains, locus YNL322C, strain KRE1, stronger effect = lower value 1.02 | S. cerevisiae deletion strains, locus YNR049C, strain mso1, stronger effect = lower value 1 | S. cerevisiae deletion strains, locus YNR052C, strain pop2, stronger effect = lower value 0.984 | S. cerevisiae deletion strains, locus YOL006C, strain TOP1, stronger effect = lower value 1.01 | S. cerevisiae deletion strains, locus YOL012C, strain htz1 1.06 | S. cerevisiae deletion strains, locus YOL147C, strain pex11, stronger effect = lower value 0.985 | S. cerevisiae deletion strains, locus YOR001W, strain rrp6, stronger effect = lower value 0.99 | S. cerevisiae deletion strains, locus YOR061W, strain CKA2, stronger effect = lower value 1.01 | S. cerevisiae deletion strains, locus YOR069W, strain VPS5, stronger effect = lower value 1.01 | S. cerevisiae deletion strains, locus YOR070C, strain gyp1, stronger effect = lower value 0.978 | S. cerevisiae deletion strains, locus YOR080W, strain dia2, stronger effect = lower value 1.03 | S. cerevisiae deletion strains, locus YOR083W, strain WHI5, stronger effect = lower value 0.951 | S. cerevisiae deletion strains, locus YOR106W, strain vam3, stronger effect = lower value 0.968 | S. cerevisiae deletion strains, locus YOR136W, strain idh2, stronger effect = lower value 0.985 | S. cerevisiae deletion strains, locus YOR144C, strain elg1, stronger effect = lower value 0.992 | S. cerevisiae deletion strains, locus YOR184W, strain ser1, stronger effect = lower value 0.958 | S. cerevisiae deletion strains, locus YOR265W, strain rbl2, stronger effect = lower value 1.01 | S. cerevisiae deletion strains, locus YOR270C, strain vph1, stronger effect = lower value 0.791 | S. cerevisiae deletion strains, locus YOR290C, strain snf2, stronger effect = lower value 0.994 | S. cerevisiae deletion strains, locus YOR316C, strain cot1, stronger effect = lower value 0.992 | S. cerevisiae deletion strains, locus YPL051W, strain arl3, stronger effect = lower value 0.96 | S. cerevisiae deletion strains, locus YPL055C, strain LGE1, stronger effect = lower value 1.01 | S. cerevisiae deletion strains, locus YPL078C, strain atp4, stronger effect = lower value 0.988 | S. cerevisiae deletion strains, locus YPL106C, strain sse1, stronger effect = lower value 1.08 | S. cerevisiae deletion strains, locus YPL240C, strain hsp82, stronger effect = lower value 1.03 | S. cerevisiae deletion strains, locus YPL241C, strain CIN2, stronger effect = lower value 1.01 | S. cerevisiae deletion strains, locus YPR119W, strain clb2, stronger effect = lower value 0.981 | S. cerevisiae deletion strains, locus YPR141C, strain kar3, stronger effect = lower value 0.988 | S. cerevisiae deletion strains, locus YPR163C, strain tif3, stronger effect = lower value 0.98 | S. cerevisiae deletion strains, locus YPR167C, strain met16, stronger effect = lower value 0.983 | S. cerevisiae deletion strains, strain wtn01, stronger effect = lower value 0.989 | S. cerevisiae strains, strain wild type, stronger effect = lower value 1.01
